According to PubChem BioAssay AID1421 (Emory University Molecular Libraries Screening Center, 2008):
Among all 1,300 compounds or so, about 140 (11%) were called active. No rule for the calls is given here. Not all results are given here. Entries with a potency or affinity are not part of this list.

Each compound was assayed against Prostaglandin E2 receptor EP2 subtype (Homo sapiens) (UniProt P43116) (assay: EP2 receptor modulators, dose response, cell-based, human EP2, PGE2 EC50 shift (AID 1421)). Conditions: EP2-expressing cells, PGE2 EC50 shift by compound; at 20 µM.
Sequence of Prostaglandin E2 receptor EP2 subtype (Homo sapiens) (P43116 whole entry, looked up): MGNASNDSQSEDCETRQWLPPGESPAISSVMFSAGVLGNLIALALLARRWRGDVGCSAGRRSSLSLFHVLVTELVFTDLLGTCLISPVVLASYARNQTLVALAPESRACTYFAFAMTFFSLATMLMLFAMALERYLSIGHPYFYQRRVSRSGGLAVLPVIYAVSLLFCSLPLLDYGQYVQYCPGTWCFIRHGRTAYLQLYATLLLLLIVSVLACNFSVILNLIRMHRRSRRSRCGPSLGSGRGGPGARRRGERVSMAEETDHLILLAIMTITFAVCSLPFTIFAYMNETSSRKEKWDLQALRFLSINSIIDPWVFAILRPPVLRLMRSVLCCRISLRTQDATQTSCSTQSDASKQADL

PGE2 EC50 with compound, inactive:
CCc1ccccc1NC(=O)/C(=C/c1ccco1)c1ccccc1 0.16 nM, Cc1ccccc1NC(=O)/C(=C/c1ccccc1)c1ccccc1 0.24 nM, O=C(O)COc1cccc(NC(=O)c2ccccc2)c1 1.05 nM, Nc1c(C(=O)NCc2ccccc2)c2nc3ccccc3nc2n1CCCN1CCOCC1 0.76 nM, Nc1c(C(=O)NCc2ccco2)c2nc3ccccc3nc2n1CCc1ccccc1 1.38 nM, CCOC(=O)c1c(NC(=O)CN2CCCCC2)sc2c1CCN(C(=O)OCC)C2 0.83 nM, CCOC(=O)c1c(NC(=O)c2ccoc2C)sc(C(=O)N(C)C)c1C 0.6 nM, CCOC(=O)c1c(NC(=O)c2cccnc2)sc(C)c1C 0.31 nM, CCCCNCC(=O)Nc1sc(C)c(C)c1C(=O)OCC 0.33 nM, Cc1ccccc1-n1c(=O)[nH]c(=O)c2c(N)c(C(=O)c3ccc(Cl)cc3)sc21 0.74 nM, S=c1[nH]nc(-c2ccco2)n1/N=C/c1ccc(Cl)cc1Cl 2.86 nM, CCOP(=O)(c1ccccc1)c1nc(-c2ccccc2C)oc1N1CCCCC1 (centres undefined) 0.42 nM, CSc1nc(Sc2ccccc2)c2ccccc2n1 0.21 nM, C=CCSc1nc2ccccc2n1S(=O)(=O)c1ccc(C)cc1 0.5 nM, C=CCSc1nc2ccccc2c(=O)n1Cc1ccccc1 0.31 nM, CCCC1=C(C(=O)OCC)C(c2cccs2)C(C#N)=C(N)O1 (centres undefined) 0.32 nM, CCCCCCn1c(COc2ccccc2F)nnc1SCC(=O)N1c2ccccc2NC(=O)C1(C)C 0.69 nM, COc1ccc(-n2c(COc3cccc4ccccc34)nnc2SCC(=O)NCc2ccco2)cc1 0.72 nM, CCOC(=O)c1sc2nc(C)nc(N3CCN(c4ncccn4)CC3)c2c1C 0.7 nM, Cc1ccc(C(Sc2ccccc2)C(Cn2cncn2)C(=O)c2ccccc2)cc1 (centres undefined) 0.38 nM, Cc1ccc(-c2cc3ccccc3nc2N2CCOCC2)cc1 0.38 nM, CC(C)c1ccc(/C=N/Nc2cc(N3CCOCC3)nc(N3CCOCC3)n2)cc1 0.21 nM, Clc1ccc(-c2ccc(/C=N/Nc3cc(N4CCOCC4)nc(N4CCOCC4)n3)o2)cc1 0.09 nM, Cc1ccc(-c2nc(P(=O)(c3ccccc3)c3ccccc3)c(N3CCOCC3)o2)cc1 0.39 nM, Cc1cccc(Oc2sc(C(=O)c3ccccc3)c(N)c2C#N)c1 0.48 nM, C[C@H](C(=O)c1ccccc1)[C@@H](c1ccccc1)N1CCOCC1 0.33 nM, Cc1ccc2[nH]c3c(=S)nc[nH]c3c2c1 10.1 nM, Cc1cccc(CSc2ncnc3ccccc23)c1 0.37 nM, CN(C)c1nc(-c2ccccc2)c2cnn(Cc3ccccc3)c2n1 0.17 nM, CC1(c2ccccc2)CC(C)(C)N(C(=O)C2CCCO2)c2ccccc21 (centres undefined) 0.39 nM, CCc1ccc2[nH]c(=O)c(CN(Cc3nnnn3C3CCCC3)C3CCCCC3)cc2c1 0.64 nM, O=C(Nc1ccccc1-c1nc2ccccc2s1)c1ccc(Br)o1 0.41 nM, O=C(Nc1ccccc1Oc1ccccc1)c1ccc(Br)o1 0.3 nM, CCOC(=O)c1cnc2ccc(OCC)cc2c1N(C)Cc1ccccc1 0.07 nM, CCCCOc1ccccc1Cn1c(=O)oc2ccccc21 0.29 nM, CCCOc1ccccc1Cn1c(=O)oc2ccc(C)cc21 0.27 nM, CC(C)NC(=S)N/N=C1\CCCCC1C1CCCCC1 (centres undefined) 0.74 nM, CCN(c1cccc(C)c1)S(=O)(=O)c1ccc2c3c(cccc13)C(=O)N2 0.94 nM, C#CCn1c(S(=O)(=O)Cc2ccc(F)cc2)nc(-c2ccccc2)c1-c1ccccc1 0.37 nM, O=C1COc2ccccc2N1Cc1ccccc1Cl 0.31 nM, CC1(C)OC(c2ccccc2)=C/C(=C/C=Nc2ccccc2)O1 0.33 nM, CCSC1=N/C(=C\c2ccccc2)C(=O)N1c1ccc(OC)cc1 0.92 nM, CCOc1ccc2cc(C#N)c(SCC(=O)NC(C)CC)nc2c1 (centres undefined) 0.8 nM, CC(=O)c1cc(C#N)c(SCc2ccccc2)nc1C 0.51 nM, O=C(O)c1oc(C(=O)O)c(C(=O)O)c1C(=O)O 0.58 nM, C1=C(c2ccccc2)Nc2ccccc2N=C1c1ccccc1 0.4 nM, CSc1nnc(-c2ccc(F)cc2)o1 1.06 nM, COC(=O)CSc1nc(-c2ccccc2)nc2ccccc12 0.22 nM, CCOC(=O)CSc1nc(-c2ccccc2)nc2ccccc12 0.26 nM, C=CCn1c(=O)c2c3c(sc2n2c(Nc4ccc(OC)cc4)nnc12)CCCC3 0.74 nM, CCC(Sc1nc(-c2ccccc2)c(C#N)c(=O)[nH]1)C(=O)Nc1cc(C)on1 (centres undefined) 3.58 nM, Cc1cc2cc(CN(Cc3nnnn3C3CCCCC3)CC3CCCO3)c(=O)[nH]c2cc1C (centres undefined) 0.34 nM, O=C(Cc1ccc(F)cc1)Nc1ccccc1Sc1ccccc1 0.23 nM, Cc1ccccc1C(=O)Nc1ccccc1Sc1ccccc1 0.45 nM, COCCCN(C(=O)c1ccco1)c1nc(-c2cc(OC)ccc2OC)cs1 0.27 nM, CCCCc1nc2sc3c(SCC(=O)NCc4ccco4)ncnc3c2c2c1CCC2 0.59 nM, CCN(CC)C(=O)CN(c1cc2c(cc1OC)oc1ccccc12)S(=O)(=O)c1ccc(C)cc1 0.39 nM, Cc1cc2ccccc2nc1SCC(=O)NC1CCCCC1 1.22 nM, COc1ccc(-c2nc3ccccc3n2Cc2ccccc2)cc1 0.33 nM, COc1ccc(-c2nc3c(c(=O)[nH]c(=O)n3Cc3ccccc3)n2Cc2ccccc2)cc1 0.28 nM, Cc1ccc(S(=O)(=O)Nc2ccc(Cl)cc2C(=O)c2ccc(F)cc2)cc1 1 nM, O=C(/C(=C/O)N=Nc1ccccc1)c1ccc(Cl)cc1 7.05 nM, Cc1ccc(S(=O)(=O)NCC(=O)N(c2ccccc2)C(C(=O)NCc2ccccc2)c2ccco2)cc1 (centres undefined) 0.62 nM, O=C(c1ccco1)N(CCC(c1ccccc1)c1ccco1)Cc1ccc(F)cc1 (centres undefined) 0.84 nM, CCOC(=O)CC(=O)CSc1ncnc2c1oc1ccccc12 2.96 nM, N#CCCSc1ncnc2c1oc1ccccc12 2.48 nM, Cc1cc(=O)oc(C)c1C(=O)OC(C(=O)c1ccccc1)c1ccccc1 (centres undefined) 0.26 nM, Cc1noc(C)c1COC(=O)C(c1ccccc1)c1ccccc1 0.31 nM, COc1ccc2cc(CN(Cc3ccco3)C(c3nnnn3C3CCCCC3)C(C)C)c(=O)[nH]c2c1 (centres undefined) 0.82 nM, COc1ccc2cc3c(N)nn(C(=O)C4CCC(C(C)(C)C)CC4)c3nc2c1 (centres undefined) 0.34 nM, CCc1nnc2n1N=C(c1ccc(-c3cc(Cl)ccc3Cl)o1)CS2 0.42 nM, CCOC(=O)c1c(C=O)c(C)n(Cc2ccccc2Cl)c1C 0.46 nM, CCOC(=O)c1c(C=O)c(C)n(Cc2ccc(C)cc2)c1C 0.36 nM, Cc1cccc(NC(=O)CSc2ncnc3c2oc2ccccc23)c1 8.27 nM, Cc1nc(SCCC(=O)O)c2ccccc2n1 15.1 nM, COc1cc(/C=C/c2ccc3cccc([N+](=O)[O-])c3n2)ccc1OCC(=O)O 4.66 nM, COC(=O)C1C(c2ccccc2)C(C(=O)OCc2ccco2)C1c1ccccc1 (centres undefined) 0.38 nM, Fc1ccc(Sc2nc(-c3ccccc3)nnc2C(F)(F)F)cc1 1.16 nM, CSc1nc(Oc2ccc(F)cc2)c2ccccc2n1 0.42 nM, Cc1ccc(S(=O)(=O)c2c(C)cc(C)nc2N2CCCCC2)cc1 0.31 nM, CC1=C/C(=C(/c2ccc(O)c(C)c2)c2ccccc2C(=O)O)C=CC1=O 0.75 nM, CCOC(=O)c1c(CC(C)C)csc1N 0.39 nM, Cc1cc(Br)c2nc3c(c(C(=O)O)c2c1)CCCCC3 11.9 nM, CS(=O)(=O)N(Cc1ccccc1)c1ccccc1C(=O)Nc1ccccc1C(=O)NCc1ccco1 56.6 nM, O=C(N/N=C/c1ccc[nH]1)c1ccccc1OCc1ccccc1Cl 0.27 nM, O=C(O)NCc1ccccc1 (tested in a mixture with another compound) 0.49 nM, CCOc1ccccc1C(=O)Nc1ccccc1-c1ccccc1 0.2 nM, CCc1cc2cc(C)cc(C)c2nc1SCC(=O)N1CCCC1 0.43 nM, CCOC(=O)Cn1c(=S)[nH]c2c(oc3ccc(Cl)cc32)c1=O 6.72 nM, CCOc1ccc(OCC)c(NC(=O)CN2CCN(c3ccc(C)cc3C)CC2)c1 0.77 nM, C=CCCC1(C)C(=O)N(c2ccccc2)c2ccccc21 (centres undefined) 0.41 nM, CC1Cc2ccccc2N1CC(=O)NC(c1ccccc1)c1ccccc1 (centres undefined) 0.52 nM, CCOc1cccc(CNc2ccc(O)cc2)c1OCc1ccc(Cl)cc1 0.78 nM, Cc1cc(C)n(CCOc2ccc(Cl)cc2Cl)n1 0.34 nM
